Measured values as given in PubChem BioAssay (NCATS).
Values joined by “and” are separate entries in the source; they are usually repeats but may differ in a detail not shown here. Equal values may be shown once. Records with an inconclusive call do not appear. Active and inactive are the calls of the source. Calls come from the whole dose curve; as a rule, active = well fitted cell-killing curve with a large enough effect; inconclusive = small, poorly fitted or top-dose-only effect; inactive = no such curve, though single readings can be large or run the other way.

assay: qHTS of pediatric cancer cell lines to identify multiple opportunities for drug repurposing: Primary screen for OHS-50 cells (AID 1347103); settings: OHS-50 osteosarcoma viability, CellTiter-Glo luminescence, 48 h; series mostly up to 57.3 µM; activity change, negative = cytotoxic: at the top concentration; note: nearly all actives have a fitted effect of over 40% in size
Excerpt: Drug repurposing or repositioning has been offered as a strategy for drug development in oncology programs. This approach has special potential for childhood cancers and other rare or orphan diseases, where the expected return on new drug development has been a disincentive to pharmaceuticals.
In this project we exploit the poly-pharmacology of drugs to discover new indications via phenotypic screening of a panel of 19 well-characterized cell lines derived from solid tumors seen in children and adolescents. The goal is to identify approved drugs with previously unrecognized anticancer properties that has the potential to reveal new mechanisms and biological processes involved in carcinogenesis or drug resistance. We employed a titration-based paradigm (quantitative high-throughput screening or qHTS), where all compounds were tested at multiple concentrations for their effect on cell viability. Concentration-response curves (CRCs) were derived directly from the primary screen, and both potency and efficacy values were used to identify compounds with robust bioactivity profiles. We screened the NIH Chemical Genomics Center (NCGC) Pharmaceutical Collection (NPC) and Mechanism Interrogation Plate (MIPE) small molecule collections of approved and investigational compounds against these cell lines; and measured metabolically active cells after 48 hours of compound treatment as a proxy for cell viability.
Assay Submitter: Nathalia J. Martinez, National Center for Advancing Translational Sciences, National Institutes of Health, Rockville, MD, USA; email: natalia.martinez@nih.gov
[1] Shen, M et al. Quantitative high-throughput phenotypic screening of pediatric cancer cell lines identifies multiple opportunities for drug repurposing. Oncotarget 2017 Dec 19;9(4):4758-4772. PMID 29435139.
The cells were obtained from University of North Carolina (UNC), Pediatric Preclinical Testing Program (PPT), and Coriell Institute (CI).
qHTS cell viability assay:
Cells were assayed in growth media at a density of 500-1,000 cells/well. Five microliters of cells were dispensed into 1,536-well, white, solid-bottom, TC-treated plates (Greiner Bio One) using a multidrop dispenser and incubated at 37 degrees C, 5% CO2, under a humidified atmosphere for 5 hours. Twenty-three nanoliters of compounds and controls (neutral control DMSO or positive control bortezomib at final concentration of 2.3 µM) were subsequently transferred by Kalypsys pintool. For primary screens, the MIPE collection was tested at 11-point dilutions (final concentrations range from 0.78 nM to 46 µM) and the NPC collection at 8-point dilutions (final concentrations range from 0.59 nM to 46 µM). Compounds tested in follow-up screens were assayed at 11-point dilutions. Cells were incubated for 48 hours, followed by addition of 3 µL of CellTiter-Glo (Promega). After a 15 min incubation at room temperature, samples were analyzed for luminescence intensity using a ViewLux High-throughput CCD imager equipped with clear filters.
Potency is the fitted concentration of half-maximal effect.

Row | SMILES | activity change, negative = cytotoxic | Potency
1 | COc1ccc2c3c1OC1C[C@@H](O)C=C[C@@]31CCN(C)C2 (stereo not given in full) | -8.6% (inactive) | 
2 | NC(CO)(CO)CCc1ccc(Sc2cccc(OCc3ccccc3)c2)cc1Cl |  | 27.3 µM (active)
3 | CCOC(=O)C1=C(N)Oc2ccc(Br)cc2C1C(C#N)C(=O)OCC (stereo not given) | 3.97% (inactive) | 
4 | COc1cc2ncnc(Nc3ccc(F)c(Cl)c3)c2cc1OCCCN1CCOCC1 |  | 8.85 µM (active) and 17.4 µM (active)
5 | Cc1nc(N)sc1-c1ccnc(Nc2ccc(N3CCOCC3)cc2)n1 |  | 3.85 µM (active)
6 | CC1=C(/C=C/C(C)=C/C=C/C(C)=C/C(=O)Nc2ccc(O)cc2)C(C)(C)CCC1 |  | 15.5 µM (active)
7 | NC[C@@H]1O[C@@H](O[C@H]2[C@@H](O)[C@H](O[C@@H]3[C@@H](O)[C@@H](N)C[C@H](N)[C@H]3O[C@H]3O[C@H](CN)[C@@H](O)[C@@H](O)[C@H]3N)O[C@H]2CO)[C@H](N)[C@@H](O)[C@@H]1O | 11.1% (inactive) | 
8 | CC/C(=C(\c1ccccc1)c1ccc(OCCN(C)C)cc1)c1ccccc1 |  | 17.4 µM (active)
9 | O=C1NCC2(CCN(CCc3ccccc3)CC2)O1 | 14.8% (inactive) | 
10 | CCN(CC)C(=O)c1ccc(O)c(OC)c1 | 9.51% (inactive) | 
11 | NC(=O)NN=Cc1ccc([N+](=O)[O-])o1 | -28.7% (inactive) | 
12 | Cc1c(NC(=O)c2ccc(C(C)(C)C)cc2)cccc1-c1cn(C)c(=O)c(Nc2ccc(C(=O)N3CCOCC3)cc2)n1 |  | 24.3 µM (active)
13 | CN(C)Cc1cccc(N=C(c2ccccc2)c2c(O)[nH]c3cc(C(=O)N(C)C)ccc23)c1 |  | 17.2 µM (active)
14 | NS(=O)(=O)c1cccc2c1C(=O)c1cccc(O)c1C2=O |  | 0.769 µM (active)
15 | O=C(CCCCCCC(=O)Nc1ccccc1)NO |  | 2.19 µM (active) and 2.73 µM (active)
16 | CCC(CC)[C@H](NC(C)=O)[C@@H]1[C@H](O)[C@@H](C(=O)O)C[C@@H]1N=C(N)N | 7.61% (inactive) | 
17 | O=C1NC(=O)C(c2ccccc2)(c2ccccc2)N1 | -14.3% (inactive) | 
18 | O=C(O)Cc1cccc2ccccc12 |  | inactive
19 | O=C(Nc1ccccc1-c1cn2c(CN3CCNCC3)csc2n1)c1cnc2ccccc2n1 |  | 27.3 µM (active)
20 | COCCOC(=O)C1=C(C)NC2=C(C(=O)CC(c3ccccc3OC)C2)C1c1cccc(O)c1 (stereo not given) |  | 19.3 µM (active)

Row | SMILES | activity change, negative = cytotoxic | Potency
21 | COc1cc(NC(=O)c2ccc(-c3ccc(Cl)cc3)o2)cc(OC)c1 | 20.6% (inactive) | 
22 | CN(C[C@@H]1COCCO1)S(=O)(=O)Nc1ccc2ccc3ncc(-c4cnn(C)c4)cc3c(=O)c2c1 |  | 1.22 µM (active)
23 | COc1cc2ncnc(-n3nc(-c4ccccn4)nc3N)c2cc1OC |  | 2.17 µM (active)
24 | Cc1[nH]c(C=C2C(=O)Nc3ccc(S(=O)(=O)Cc4c(Cl)cccc4Cl)cc32)c(C)c1C(=O)N1CCC[C@H]1CN1CCCC1 |  | 30.6 µM (active)
25 | Cc1cccc(Nc2nc(-c3ccncc3)cs2)c1 |  | 21.7 µM (active)
26 | CCC(=O)NC[C@H](Cc1ccc(OCCc2nc(-c3ccccc3)oc2C)cc1)NC(C)=CC(=O)c1ccc(C(F)(F)F)cc1 |  | 12.2 µM (active)
27 | CC[C@@H]1C=C(C)C[C@H](C)C[C@H](OC)[C@H]2O[C@@](O)(C(=O)C(=O)N3CCCC[C@@H]3C(=O)O[C@H](C(C)=C[C@@H]3CC[C@H](Cl)[C@H](OC)C3)[C@H](C)[C@@H](O)CC1=O)[C@H](C)C[C@H]2OC |  | 8.63 µM (active)
28 | COC(=O)[C@@H]1[C@H]2C[C@H]3c4[nH]c5ccccc5c4CCN3C[C@@H]2CC[C@@H]1O | -9.77% (inactive) | 
29 | COc1ccc2cccc(CCNC(C)=O)c2c1 | -14.4% (inactive) | 
30 | CS(=O)c1ccc(-c2nc(-c3ccc(F)cc3)c(-c3ccncc3)[nH]2)cc1 (stereo not given) |  | 44.4 µM (active)
31 | Nc1ncnc2ccccc12 | 24.6% (inactive) | 
32 | Cc1ccc(F)c(NC(=O)Nc2ccc(-c3cccc4[nH]nc(N)c34)cc2)c1 |  | 27.3 µM (active)
33 | CCCCCNC(=O)N1CCC(CN(Cc2ccc(Cl)cc2)Cc2ccc([N+](=O)[O-])s2)C1 (stereo not given) |  | 24.3 µM (active)
34 | C=CCc1ccc(O)c(-c2ccc(O)c(CC=C)c2)c1 |  | 24.3 µM (active)
35 | CCOc1ccc(Nc2nc(-c3c(C)nc4ccccn34)cs2)cc1 |  | 0.0039 µM (active)
36 | C[N+](C)(C)CCCCCC[N+](C)(C)C | 11.9% (inactive) | 
37 | Cn1c(N2CCCCS2(=O)=O)nc(C(=O)NCc2ccc(F)cc2)c(O)c1=O | 8.06% (inactive) | 
38 | CO[C@H]1C=CC=C(C)C(=O)NC2=CC(=O)C(NCCN(C)C)=C(C[C@@H](C)C[C@H](OC)[C@@H](O)[C@@H](C)C=C(C)[C@@H]1OC(N)=O)C2=O |  | 0.385 µM (active)
39 | C[C@H](NC(=O)C(=O)Nc1ccccc1C(C)(C)C)C(=O)N[C@@H](CC(=O)O)C(=O)COc1c(F)c(F)cc(F)c1F | 8.17% (inactive) | 
40 | CN1[C@@H]2CCC[C@@H]1CC(NC(=O)c1nn(C)c3ccccc13)C2 (stereo not given in full) | -10.1% (inactive) | 
